The nature of experiment [1]: NCI Yeast Anticancer Drug Screen. Data for the rad50 strain (AID 155).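 Further: 0% = growth of vehicle-only cultures of the same strain.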 The conditions noted are these: S. cerevisiae rad50 strain growth inhibition; at 50.0 µM; stronger effect = higher value. The essentials: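 Cells are treated with compound, grown, and their growth is then scored against vehicle-only cultures of the same repair-deficient yeast strain.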
A short description of experiment [2]: NCI Yeast Anticancer Drug Screen. Data for the mec2-1 strain (AID 157). The following applies: S. cerevisiae mec2-1 strain, at 50.0 µM, stronger effect = higher value. In outline: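 Cells of the genetically defined mec2-1 yeast strain are incubated with test compound. Inhibition of growth is calculated against vehicle-treated controls.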
The nature of experiment [3]: NCI Yeast Anticancer Drug Screen. Data for the sgs1 mgt1 strain (AID 161).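 Further: 0% = growth of cultures given vehicle only.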 The conditions noted are these: S. cerevisiae sgs1 mgt1 strain, at 50.0 µM, stronger effect = higher value. In outline: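 Mutant yeast exposed to compound; growth scored against vehicle-only wells.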
A short description of experiment [4]: NCI Yeast Anticancer Drug Screen. Data for the cln2 rad14 strain (AID 165).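 Further: 0% = growth equal to vehicle treated cultures.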 The conditions noted are these: S. cerevisiae cln2 rad14 strain, at 50.0 µM, stronger effect = higher value. The essentials:
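The screen exposed genetically defined yeast (cln2 rad14) to test compounds and scored growth inhibition relative to vehicle-treated controls.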

The nature of experiment [5]: NCI Yeast Anticancer Drug Screen. Data for the bub3 strain (AID 167). The conditions noted are these: S. cerevisiae bub3 mutant strain, at 50.0 µM, stronger effect = higher value. In outline: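 Part of a panel of yeast mutants defective in DNA damage repair or cell cycle regulation. Each strain is grown with compound, and inhibition is calculated relative to solvent-treated cultures.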

A short description of experiment [6]: NCI Yeast Anticancer Drug Screen. Data for the mlh1 rad18 strain (AID 175). The following applies: S. cerevisiae mlh1 rad18 strain growth inhibition; at 50.0 µM; stronger effect = higher value. The essentials:
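Compound-treated yeast growth, normalised to vehicle controls. Strain bears defined DNA repair mutations.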

About 79,000 compounds went through this panel and 15% of them were active in at least one assay; those are over-represented in the sample as a whole. Unmarked numbers belong to inactive results. Calls of active or inactive are those of the source. No stated cut-off is given here; in the data, active means growth inhibition above about 70%; inactive means the rest.

From PubChem BioAssay (NCI) come the findings set out here.

Take `Cc1c(Cl)cccc1NC(=O)Nc1ccc(S(N)(=O)=O)cc1`: the growth inhibition in experiment [1] was 0.7%; in experiment [2], 29.4%; in experiment [3] it was 39.4%; in experiment [4], 1.4%; in experiment [5], 21.8%; in experiment [6] it was 19.1%.

On to `CCCCCCCCCCCCCCCCCCn1cnc2ncnc(Cl)c21`, for which the growth inhibition was 6.95% in experiment [1]; 5.6% in experiment [2]; 8.15% in experiment [3]; 55.3% in experiment [4]; 96.5% (active) in experiment [5]; 32.7% in experiment [6].

In the case of `Cc1cc(S(=O)(=O)Nc2nc3ccccc3[nH]2)c(S)cc1Cl`, the growth inhibition in experiment [1] is 19.9%; in experiment [2], 13.2%; in experiment [3], 23.9%; in experiment [4], 23.4%; in experiment [5], 5.55%; in experiment [6], 40.6%.

On to `COc1cccc(CC(=O)O)c1OC`, for which the growth inhibition in experiment [1] was 22.9%; in experiment [2], -4.75%; in experiment [3], -12%; in experiment [4] it was 1.8%; in experiment [5] it was -3.5%; in experiment [6], 12.6%.

As to `C=C1CC2(C)C(=O)CCCC2OC1=O` (stereo not drawn), the growth inhibition is 4.05% in experiment [1]; -0.85% in experiment [2]; 10.1% in experiment [3]; -14.9% in experiment [4]; 4.8% in experiment [5]; 4% in experiment [6].

Regarding `CC(O)COc1ccccc1Cl` (stereo not drawn), the growth inhibition is 5.2% in experiment [1]; -2% in experiment [2]; 16.5% in experiment [3]; -46.9% in experiment [4]; -0.4% in experiment [5]; 6.85% in experiment [6].

Take `CC(C)C(NC(=O)CI)C(=O)Nc1ccc(C(=O)O)c(O)c1` (stereo not drawn): the growth inhibition in experiment [1] is 24.2%; in experiment [2], 20.5%; in experiment [3], 5.7%; in experiment [4] it was -11.6%; in experiment [5] it was 7.1%; in experiment [6], 24.1%.

Take `CN1CCN(C)c2nc3ccccc3nc21`: the growth inhibition in experiment [1] was 0.2%; in experiment [2], 3%; in experiment [3] it was 1.8%; in experiment [4], -12.1%; in experiment [5], -6.85%; in experiment [6], -7.05%.

On to `C[n+]1c(-c2ccc(Cl)c(Cl)c2)c2cc(N)ccc2c2ccccc21`, for which the growth inhibition in experiment [1] was 14.9%; in experiment [2], -22.6%; in experiment [3], 30.6%; in experiment [4] it was 3.9%; in experiment [5], 7.2%; in experiment [6] it was 14.4%.

As for `Cc1ccc(/C=C(/C#N)C(N)=O)cc1`, the growth inhibition is 11.2% in experiment [1]; 0.05% in experiment [2]; 21.4% in experiment [3]; 17.6% in experiment [4]; 12.5% in experiment [5]; 29.9% in experiment [6].

For the compound `CS(=O)(=O)CCCCCCCCCCC(=O)O`, the growth inhibition was -5.4% in experiment [1]; 13.6% in experiment [2]; 3.4% in experiment [3]; 3.95% in experiment [4]; 10.4% in experiment [5]; 15.4% in experiment [6].

Take `CCOC(=O)CC1(C)c2nc(NC(C)=O)sc2Cc2sc(NC(C)=O)nc21`: the growth inhibition was -2.2% in experiment [1]; -8.9% in experiment [2]; 0.8% in experiment [3]; -26.6% in experiment [4]; -2.4% in experiment [5]; -15.5% in experiment [6].

Consider `COC(=O)C1(C2CCCCCCC2=O)NC(=S)NC(=O)C1C#N` (stereo not drawn), for which the growth inhibition in experiment [1] was 4.35%; in experiment [2] it was -18.8%; in experiment [3] it was -28.1%; in experiment [4], 11.2%; in experiment [5], -24.9%; in experiment [6], -4.05%.

`NC(Cc1ccccc1)C(=O)Nc1ccccc1` (stereo not drawn): the growth inhibition in experiment [1] is 18.3%; in experiment [2], -16%; in experiment [3], -7.3%; in experiment [4], 13.3%; in experiment [5], -22.1%; in experiment [6], 10.5%.

As for `COc1cccc2c1CCC1=CC(=O)CCC12C` (stereo not drawn), the growth inhibition was 22.1% in experiment [1]; 5.5% in experiment [2]; 17.9% in experiment [3]; 28.8% in experiment [4]; 16.9% in experiment [5]; -0.65% in experiment [6].

As for `Cn1c(=O)c2c(ncn2CCNCC(O)c2cc(C(C)(C)C)c(O)c(C(C)(C)C)c2)n(C)c1=O` (stereo not drawn), the growth inhibition was 31.2% in experiment [1]; 6.35% in experiment [2]; 19% in experiment [3]; 16.8% in experiment [4]; -3.2% in experiment [5]; 11.2% in experiment [6].

Regarding `Brc1ccccn1`, the growth inhibition in experiment [1] is 35.5%; in experiment [2], 11%; in experiment [3], 6.2%; in experiment [4], -15.1%; in experiment [5], 28.3%; in experiment [6] it was 22.8%.

On to `CCCCN(CC)C(=O)C(=O)Cc1nc2ccc(C(=O)c3ccccc3)cc2[nH]c1=O`, for which the growth inhibition in experiment [1] was 17.3%; in experiment [2], 2.45%; in experiment [3], -4.2%; in experiment [4] it was 17%; in experiment [5], 4.2%; in experiment [6], 2.4%.

Take `CCOC(=O)NCCNC(=O)OCC`: the growth inhibition in experiment [1] is 8.8%; in experiment [2], 0.3%; in experiment [3] it was 1.45%; in experiment [4] it was 6.65%; in experiment [5] it was -11.7%; in experiment [6] it was 3.6%.

As to `c1ccc2c(c1)CCOC2`, the growth inhibition in experiment [1] is -0.4%; in experiment [2] it was 5.9%; in experiment [3] it was 3.45%; in experiment [4] it was 6.5%; in experiment [5] it was 8.55%; in experiment [6], -3.1%.

With `Nc1cc(S(=O)(=O)O)ccc1O`, the growth inhibition in experiment [1] is -1%; in experiment [2], -16.1%; in experiment [3] it was -21.9%; in experiment [4], -41.9%; in experiment [5] it was 3.05%; in experiment [6], -33.5%.

Regarding `COc1ccc2c(ccc3[nH]c4c(C)cnc(NCCCN)c4c32)c1`, the growth inhibition is -39.6% in experiment [1]; -31.8% in experiment [2]; -29.3% in experiment [3]; -15.1% in experiment [4]; -17.4% in experiment [5]; -39.8% in experiment [6].

For the compound `CCOC(=O)CSc1nc(N)c2c(-c3ccccc3)c3c(nc2n1)CCCC3`, the growth inhibition is -23.1% in experiment [1]; 11.1% in experiment [2]; 10.8% in experiment [3]; 33.1% in experiment [4]; 21.7% in experiment [5]; 17.7% in experiment [6].

For the compound `CC(C)Cc1c(N)nc(NCCCC(N)C(=O)O)[nH]c1=O` (stereo not drawn), the growth inhibition in experiment [1] was 13.5%; in experiment [2] it was -16.9%; in experiment [3], -3.55%; in experiment [4], 13.1%; in experiment [5] it was 9.8%; in experiment [6] it was 11.8%.

Take `C(#CC(Sc1ccccc1)=C(Sc1ccccc1)Sc1ccccc1)Sc1ccccc1`: the growth inhibition in experiment [1] is 3.1%; in experiment [2], 2.15%; in experiment [3] it was -21.9%; in experiment [4], -32.3%; in experiment [5], 5.6%; in experiment [6], -6.25%.

Turning to `CCCC(CO)OC(=O)Nc1ccc(-c2ccccc2)cc1` (stereo not drawn), the growth inhibition in experiment [1] was -7.75%; in experiment [2], -1.1%; in experiment [3] it was -2.15%; in experiment [4], -56%; in experiment [5], 27.4%; in experiment [6] it was 11.9%.

For `CC(=O)C1CCN(Cc2ccccc2)C1` (stereo not drawn), the growth inhibition was 3.75% in experiment [1]; 6.9% in experiment [2]; 7.15% in experiment [3]; -1.05% in experiment [4]; -12.7% in experiment [5]; -21.6% in experiment [6].

Regarding `Cc1cc(C)c(C(C=O)c2ccccc2)c(C)c1` (stereo not drawn), the growth inhibition in experiment [1] was 18.6%; in experiment [2] it was 2.85%; in experiment [3], 10.3%; in experiment [4], 17.9%; in experiment [5], 6.25%; in experiment [6], 4.45%.

For `O=C(O)/C(=C/c1ccccc1[N+](=O)[O-])c1cccs1`, the growth inhibition is 27.9% in experiment [1]; 2.25% in experiment [2]; 22.6% in experiment [3]; 21.1% in experiment [4]; -11.3% in experiment [5]; 8.9% in experiment [6].

Turning to `CCCCOC(=O)C1C(c2ccc(Cl)cc2)NC(c2ccc(Cl)cc2)C(C(=O)OCCCC)S1(=O)=O` (stereo not drawn), the growth inhibition in experiment [1] was -28.2%; in experiment [2], -15.1%; in experiment [3] it was -14.5%; in experiment [4], -1.4%; in experiment [5] it was -2.35%; in experiment [6], -45.2%.

On to `CC(=O)Nc1ccc2ccccc2c1`, for which the growth inhibition is 7.15% in experiment [1]; 5.4% in experiment [2]; 0.3% in experiment [3]; -25.1% in experiment [4]; -4.1% in experiment [5]; 1.4% in experiment [6].

As for `Nc1cc(C(Br)(Br)Br)nc2ccccc12`, the growth inhibition was 17.4% in experiment [1]; 7.45% in experiment [2]; 16.8% in experiment [3]; -0.2% in experiment [4]; -11% in experiment [5]; 31.8% in experiment [6].

For the compound `CC(=O)OCC1OC(N2C(=O)/C(=C/c3ccc4c(c3)OCO4)SC2=S)C(OC(C)=O)C(OC(C)=O)C1OC(C)=O` (stereo not drawn), the growth inhibition in experiment [1] was 1.5%; in experiment [2], -12.2%; in experiment [3], -20.9%; in experiment [4], 1.15%; in experiment [5], 0.15%; in experiment [6], 0.2%.

On to `c1ccc(CCOC(c2ccccc2)(c2ccccc2)c2ccccc2)cc1`, for which the growth inhibition was -11.2% in experiment [1]; -9.25% in experiment [2]; 0.3% in experiment [3]; -61.6% in experiment [4]; -10.4% in experiment [5]; -26.2% in experiment [6].

As for `Cc1cc(C)c(NC(=O)c2cc(C(=O)O)c(C(=O)Nc3c(C)cc(C)cc3C)cc2C(=O)O)c(C)c1`, the growth inhibition in experiment [1] is 8.7%; in experiment [2], 2.5%; in experiment [3], -15.6%; in experiment [4], -7.1%; in experiment [5] it was 2.5%; in experiment [6] it was -1.55%.

In the case of `CC(=O)OCC1Cn2c(c(-c3ccccc3)c(=O)[nH]c2=S)O1` (stereo not drawn), the growth inhibition in experiment [1] was -9.15%; in experiment [2], 14.5%; in experiment [3], 5.95%; in experiment [4] it was -1.95%; in experiment [5], -6.35%; in experiment [6] it was 8.25%.

In the case of `CC(=O)OC1[C@@H](OC(C)=O)[C@H](OC(C)=O)C2(CO2)[C@H](OC(C)=O)[C@H]1OC(C)=O` (stereo partly drawn), the growth inhibition in experiment [1] is -7.05%; in experiment [2] it was -4.45%; in experiment [3], -6.4%; in experiment [4] it was -29.6%; in experiment [5] it was -0.15%; in experiment [6], 12.8%.

Turning to `CO[C@H](C)[C@@](O)(C(=O)OCC1=CCN2CCC[C@@H]12)C(C)C`, the growth inhibition is -2.3% in experiment [1]; -9.4% in experiment [2]; 32.4% in experiment [3]; 8.65% in experiment [4]; 4.5% in experiment [5]; 16.3% in experiment [6].
